Measurements reported in PubChem BioAssay AID1845224 (National Center for Advancing Translational Sciences (NCATS), 2023).
Records with an inconclusive call do not appear. The call rests on the fitted dose curve; in most records, active means well fitted curve in the direction sought with a large enough effect; inconclusive means small, poorly fitted or top-dose-only effect, or another doubt; inactive means no such curve, though single readings can be large or run the other way.

These compounds were tested on NanoLuc luciferase (engineered Oplophorus gracilirostris luciferase) (assay: Confirmatory Nanoluciferase (NLuc) qHTS assay for identification of artifact compounds.). Details: secreted NLuc in S16 cell medium, luminescence, 5 min; series mostly up to 39 µM; activity change, negative = inhibition: at the top concentration.
How it was run: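 Conditioned medium from NLuc-expressing S16 cells (diluted 1:55) was incubated with compounds for 15 min at room temperature. Nano-Glo substrate (1:100) was then added, and luminescence was read after 5 min.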
Further: % of control where 0% means no effect.

Activity change, negative = inhibition, inactive:
O=C(Nc1cc(-c2ccc(F)c(F)c2)no1)c1ccccc1F -7.28%
Cc1ccc(CNc2ncnc3onc(-c4ccc(F)cc4)c23)cc1 -15.1%
COc1ccccc1/C=C/c1nc(C#N)c(NCCc2ccccc2)o1 -17.7%
Oc1ccc(CCc2c(F)cccc2F)c2cccnc12 -11.6%
Cc1cc(NC(=O)Nc2cccc(-c3ccncc3)n2)ccc1Cl -2.7%
Cc1ccc(C)c(N2CCN(C(=O)c3ccc(Nc4nc5ccccc5n5nnnc45)cc3)CC2)c1 -2.99%
COC(=O)C1=C[C@@H](C(=O)OC)C2C3=C(C(=O)[C@]2(C)NC(=O)c2ccccc2)[C@H](C)n2c(=O)n(C)c(=O)n2[C@@H]3C1 (stereo partly drawn) -5.36%
COc1ccc(C2Nc3ccccc3C(=O)N2CC(C)(C)C)cc1COc1ccc(NC(C)=O)cc1 (stereo not drawn) -8.01%
COc1ccc(-c2cc(C(=O)Nc3cc(C(F)(F)F)ccc3Cl)no2)cc1 -1.6%
COc1ccccc1N1CCN(S(=O)(=O)c2c(C)nc3sc(C)c(C)n3c2=O)CC1 -6.1%
CCOC(=O)c1c(S(=O)(=O)N2CCCC(C(=O)NCc3ccc(F)cc3)C2)c(C)n(CC)c1C (stereo not drawn) -14.8%
O=S(=O)(Nc1cccc2cccnc12)c1ccccc1 -9.29%
COc1ccc(NC(=O)CSc2c3c(nc4ccccc24)CCC3)cc1Cl -4.79%
CCOC(=O)C1=C(CNCc2ccc(Cl)cc2)NC(=O)NC1c1ccccc1 (stereo not drawn) -27.2%
C[C@H](CCC(=O)O)[C@H]1CC[C@H]2[C@@H]3CC[C@@H]4C[C@H](O)CC[C@]4(C)[C@H]3CC[C@]12C -1.22% [at 78.4 µM]
O=C(CSc1ccnc(=O)[nH]1)NCc1ccc(F)cc1 -1.74%
Cc1ccc(-c2nc(=Nc3ccccc3)sn2-c2ccccc2)cc1 -8.48%
CC(=O)S[C@H]1CC2=CC(=O)CC[C@@]2(C)[C@H]2CC[C@@]3(C)[C@H](CC[C@]34CCC(=O)O4)[C@@H]12 -2.1% [at 19.8 µM]
CCOC(=O)c1cccc(NC(=O)c2ccc3snnc3c2)c1 -2.68%
CCOc1ccc(CCNC(=O)c2cnc3c(-c4ccccc4)c(C)nn3c2C)cc1OCC -1.56%
CC(=O)N1CCC(N(Cc2ccco2)C(=O)Nc2ccc(C)c(Cl)c2)CC1 -15.5%
CNS(=O)(=O)c1cn(CC(=O)N2CCN(c3ccc(C(C)=O)cc3)CC2)cc1S(=O)(=O)NC -15.7%
COc1ccccc1-c1nc2cc(NC(=O)c3ccccc3Cl)ccc2o1 -4.05%
Brc1ccc2nc(SCCOc3ccccc3)[nH]c2c1 -4.85%
Clc1ccc(CNc2cc(-c3ccc4c(c3)OCO4)ncn2)cc1 -8.75%
CCOc1ccccc1NC(=O)N1CCCn2nc(C)cc21 0%
O=c1c2ccccc2nc2sc(Nc3ccc(Br)cc3)nn12 -10.9%
Cc1ccc(CSc2ncccc2C(=O)O)cc1 -19.5%
